# Measurements: PubChem BioAssay (EPA / NIEHS)
# Records with an inconclusive call do not appear. Active and inactive are the calls of the source. The calls were made as follows: active = hit-call score of the fitted dose curve at least 0.9, where 1 is the maximum; inconclusive = response in the unintended direction; inactive = score below 0.9.
# Target: Bile acid receptor (Homo sapiens) (UniProt Q96RI1)
# Assay: OT_FXR_FXRSRC1_1440: Odyssey Thera (OT) 24-hour HEK293T Protein-Complementation Assay for Farnesoid X receptor/SRC-1 Co-activator (AID 2283384)
# Protocol: OT_FXR_FXRSRC1_1440 is a cell-based assay that uses HEK293T, a human kidney cell line, with measurements taken at 24 hours after chemical dosing in a 384-well plate.OT_FXR_FXRSRC1_1440 is one of one assay component(s) measured or calculated from the OT_FXR_FXRSRC1_1440 assay. It is designed to make measurements of protein fragment complementation, a form of binding reporter, as detected with fluorescence intensity signals by Protein-fragment Complementation technology.Data from the assay component OT_FXR_FXRSRC1_1440 was analyzed into 1 assay endpoint. This assay endpoint, OT_FXR_FXRSRC1_1440, was analyzed in the positive analysis fitting direction relative to DMSO as the negative control and baseline of activity. Using a type of binding reporter, measures of receptor for gain-of-signal activity can be used to understand the binding at the pathway-level as they relate to the gene NR1H4. Furthermore, this assay endpoint can be referred to as a primary readout, because the performed assay has only produced 1 assay endpoint. To generalize the intended target to other relatable targets, this assay endpoint is annotated to the nuclear receptor intended target family, where the subfamily is non-steroidal.
# Protein-fragment complementation assay, or PCA, is a method for the identification and quantification of protein-protein interactions. In the PCA, the proteins of interest ("bait" and "prey") are each covalently linked to fragments of a third protein (e.g. DHFR, which acts as a "reporter"). Interaction between the bait and the prey proteins brings the fragments of the reporter protein in close proximity to allow them to form a functional reporter protein whose activity can be measured.
# Bile acid receptor (Homo sapiens), sequence (Q96RI1 whole entry, looked up): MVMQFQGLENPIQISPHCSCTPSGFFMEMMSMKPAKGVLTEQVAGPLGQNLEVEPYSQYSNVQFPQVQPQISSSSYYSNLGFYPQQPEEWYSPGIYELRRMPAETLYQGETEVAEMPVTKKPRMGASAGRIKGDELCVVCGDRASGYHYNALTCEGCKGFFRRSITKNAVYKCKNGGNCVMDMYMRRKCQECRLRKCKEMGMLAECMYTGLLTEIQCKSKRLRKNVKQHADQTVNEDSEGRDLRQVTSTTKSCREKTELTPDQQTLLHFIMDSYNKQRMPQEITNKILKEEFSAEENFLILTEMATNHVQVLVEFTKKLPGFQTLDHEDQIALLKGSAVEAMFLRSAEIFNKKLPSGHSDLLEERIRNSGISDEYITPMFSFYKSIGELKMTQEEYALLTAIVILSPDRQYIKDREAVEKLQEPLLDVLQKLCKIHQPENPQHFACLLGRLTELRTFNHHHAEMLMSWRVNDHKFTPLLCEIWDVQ
Structure (SMILES),outcome,AC50
O=C1c2ccccc2C(=O)N1SC(Cl)(Cl)Cl,inactive,–
CNC(=O)/C=C(\C)OP(=O)(OC)OC,inactive,–
CC1(c2ccc(Oc3ccccc3)cc2)OC(=O)N(Nc2ccccc2)C1=O (centres undefined),–,1.68 µM (active)
CCc1ccc(C(=O)NN(C(=O)c2cc(C)cc(C)c2)C(C)(C)C)cc1,–,10.6 µM (active)
CN1CSC(=S)N(C)C1,inactive,–
Oc1cc(Cl)ccc1Oc1ccc(Cl)cc1Cl,–,12 µM (active)
COc1nn(CSP(=S)(OC)OC)c(=O)s1,inactive,–
CC(C)N(C(=O)COc1nnc(C(F)(F)F)s1)c1ccc(F)cc1,inactive,–
O=C(Nc1ccccc1)Nc1cnns1,inactive,–
Cc1[nH]c(=O)n(C(C)(C)C)c(=O)c1Cl,inactive,–
CCCN(CCC)c1c([N+](=O)[O-])cc(C(F)(F)F)cc1[N+](=O)[O-],inactive,–
CC(C)OC(=O)Nc1cccc(Cl)c1,inactive,–
O=[N+]([O-])/N=C1\NCCN1Cc1ccc(Cl)nc1,inactive,–
CCN(CC)C(=O)SCc1ccc(Cl)cc1,inactive,–
ClC1C(Cl)C(Cl)C(Cl)C(Cl)C1Cl (centres undefined),inactive,–
CCCN(CCOc1c(Cl)cc(Cl)cc1Cl)C(=O)n1ccnc1,–,12.4 µM (active)
CCC(C)(C)C(=O)OC1=C(c2ccc(Cl)cc2Cl)C(=O)OC12CCCCC2,–,41 µM (active)
OCCOc1ccccc1,inactive,–
COP(=S)(OC)Oc1ccc([N+](=O)[O-])cc1,–,50 µM (active)
